PHOSPHO1 block: blocks human PHOSPHO1 phosphatase activity; Q8TCT1; recombinant PHOSPHO1, absorbance phosphatase assay; inhibition, % at 13.3 µM; 1.1% of 290,000 active; AID 1565; in the data active = inhibition above about 60%
p-CIP stab down: lowers stability of the mouse p/CIP coactivator protein | F442A p/CIP-EGFP cells, EGFP fluorescence, 16 h | decrease of EGFP signal, % at 10 µM | 0.01% of 290,000 active | AID 1984;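 active = EGFP signal decrease of at least 30% at 10 µM or well 3 SD below plate mean, unless failing retest; inactive = the rest, including hits failing retest or dose response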
Target sequence (Q05BA5 1-1403): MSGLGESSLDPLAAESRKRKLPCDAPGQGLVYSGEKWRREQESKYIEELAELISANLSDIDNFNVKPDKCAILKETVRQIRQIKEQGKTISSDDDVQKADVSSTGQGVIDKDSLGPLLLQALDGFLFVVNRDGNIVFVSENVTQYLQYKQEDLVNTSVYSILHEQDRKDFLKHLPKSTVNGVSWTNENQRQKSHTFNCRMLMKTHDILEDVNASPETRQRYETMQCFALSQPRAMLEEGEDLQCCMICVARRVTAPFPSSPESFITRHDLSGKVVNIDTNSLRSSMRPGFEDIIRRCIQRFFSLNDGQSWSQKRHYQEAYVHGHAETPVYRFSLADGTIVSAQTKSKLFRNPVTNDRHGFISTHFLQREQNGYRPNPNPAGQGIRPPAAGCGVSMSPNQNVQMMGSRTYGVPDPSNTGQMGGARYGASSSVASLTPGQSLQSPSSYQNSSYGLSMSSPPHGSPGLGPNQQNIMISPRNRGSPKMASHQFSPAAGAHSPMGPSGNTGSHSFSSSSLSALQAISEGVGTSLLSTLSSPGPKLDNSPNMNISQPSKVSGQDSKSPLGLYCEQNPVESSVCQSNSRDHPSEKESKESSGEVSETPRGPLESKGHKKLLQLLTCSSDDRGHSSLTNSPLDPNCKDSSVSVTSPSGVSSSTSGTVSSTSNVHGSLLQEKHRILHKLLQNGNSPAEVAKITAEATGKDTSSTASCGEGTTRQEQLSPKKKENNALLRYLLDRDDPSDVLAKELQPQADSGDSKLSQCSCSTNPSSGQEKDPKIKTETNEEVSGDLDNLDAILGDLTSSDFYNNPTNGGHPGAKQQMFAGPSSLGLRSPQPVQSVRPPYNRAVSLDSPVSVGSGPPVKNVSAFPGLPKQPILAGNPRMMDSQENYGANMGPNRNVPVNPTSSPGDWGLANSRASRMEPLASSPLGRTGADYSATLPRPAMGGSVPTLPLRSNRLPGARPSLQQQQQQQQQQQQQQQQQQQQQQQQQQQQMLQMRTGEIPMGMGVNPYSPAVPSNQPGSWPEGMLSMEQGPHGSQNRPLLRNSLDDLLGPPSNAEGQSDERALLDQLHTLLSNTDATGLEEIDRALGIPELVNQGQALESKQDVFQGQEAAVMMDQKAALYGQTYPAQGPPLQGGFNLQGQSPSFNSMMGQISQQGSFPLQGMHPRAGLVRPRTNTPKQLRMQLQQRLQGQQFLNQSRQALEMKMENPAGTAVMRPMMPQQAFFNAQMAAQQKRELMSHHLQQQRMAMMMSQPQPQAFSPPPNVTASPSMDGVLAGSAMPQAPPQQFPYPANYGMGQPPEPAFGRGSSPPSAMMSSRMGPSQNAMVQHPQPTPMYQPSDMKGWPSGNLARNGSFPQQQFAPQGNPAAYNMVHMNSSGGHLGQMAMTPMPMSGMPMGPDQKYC
SUMO HTRF inh: SUMOylation inhibition. HTRF SUMOylation assay, SAE1/SAE2 + UBC9, in vitro. AID 2006. inhibition, % at 35 µM. P63279. 0.36% of 290,000 active; in the data active = inhibition above about 50%, passing the limit was not always enough; inconclusive = no clear call, values can overlap the other calls
NadD inh: NadD (S. aureus) enzyme inhibition; 0.78% of 360,000 active; AID 602399; inhibition, % at 20 µM; purified NadD enzyme, colorimetric absorbance read-out; in the data active = inhibition above about 26%
Hits are given with their value. Hits are enriched below; roughly 1.8% of the tested compounds scored in any of these assays.

How did Cc1cccc(C(=O)NC2CCN(C(=S)NCc3ccco3)CC2)c1 do in these assays?
PHOSPHO1 block: inactive; p-CIP stab down: inactive; SUMO HTRF inh: inactive; NadD inh: inactive

What do the screens show for `O=C(Nc1ccc(N2CCOCC2)cc1)Nc1ccc2nc(-c3ccco3)c(-c3ccco3)nc2c1`?
PHOSPHO1 block: inactive; p-CIP stab down: inactive; SUMO HTRF inh: inconclusive; NadD inh: inactive

What do the screens show for `O=C(Nc1ccc2c(c1)OCO2)c1cc(C2CCCCN2C(=O)c2ccc3c(c2)CCO3)on1` (centres undefined)?
NadD inh: inactive

Results for CCc1nc2ccc(C(=O)N3CCN(C(=O)c4ccco4)CC3)cn2c1N(C)C(=O)Nc1ccccc1OC ?
NadD inh: inactive

How did COc1cccc(C2c3cc4c(cc3OC(C)(N3CCCC3)C2C)OCO4)c1O (centres undefined) do in these assays?
NadD inh: inactive

What do the screens show for `Cc1ccc(CCNC(=O)C2CCCN(c3ncnc4c3nc3n4CCCCC3)C2)cc1` (centres undefined)?
PHOSPHO1 block: 80; p-CIP stab down: inactive; SUMO HTRF inh: inactive; NadD inh: inactive

What do the screens show for `O=C(CCc1nnc(CCCc2ccccc2)o1)NC(C1CC1)C1CC1`?
PHOSPHO1 block: inactive; p-CIP stab down: inactive; SUMO HTRF inh: inactive; NadD inh: inactive

What do the screens show for `Cc1ccc(S(=O)(=O)NCCC(=O)NCC(c2cccs2)N(C)C)cc1` (centres undefined)?
NadD inh: inactive

What do the screens show for `N#CC1=C2SCN(Cc3ccco3)CN2C(=O)CC1c1c(F)cccc1Cl` (centres undefined)?
PHOSPHO1 block: 79; p-CIP stab down: inactive; SUMO HTRF inh: inactive; NadD inh: inactive

How did O=c1c2c3c(sc2nc2n1CCCCC2)CCCC3 do in these assays?
PHOSPHO1 block: 75.6; p-CIP stab down: inactive; SUMO HTRF inh: inactive; NadD inh: inactive

Results for CCOC(=O)N1CCC(N2C(=O)c3ccccc3C2=O)CC1 ?
PHOSPHO1 block: 99.1; p-CIP stab down: inactive; SUMO HTRF inh: inactive; NadD inh: inactive

What do the screens show for `Cc1ccc(C2CC2c2n[nH]c(=S)n2-c2ccc(Cl)cc2)cc1` (centres undefined)?
PHOSPHO1 block: 73.8; p-CIP stab down: inactive; SUMO HTRF inh: inactive; NadD inh: inactive

What do the screens show for `CCc1nc2c(OCc3c(C)noc3C)cccn2c1N(C)C(=O)c1ccccc1F`?
NadD inh: inactive

Results for OC(CNCc1ccco1)Cn1c2ccc(Br)cc2c2cc(Br)ccc21 (centres undefined) ?
PHOSPHO1 block: inactive; p-CIP stab down: inactive; SUMO HTRF inh: inactive; NadD inh: inactive

Results for Cc1ccc(-c2ccnc(=S)[nH]2)cc1 ?
PHOSPHO1 block: 90; p-CIP stab down: inactive; SUMO HTRF inh: inactive; NadD inh: inactive

What do the screens show for `COc1ccccc1NC(=S)NNC(=O)c1nn(C)cc1Cl`?
PHOSPHO1 block: 72; p-CIP stab down: inactive; SUMO HTRF inh: inactive; NadD inh: inactive

Results for COC(=O)[C@]12CCCCC=C1N(Cc1ccccc1)C(=O)[C@H](CC(=O)NCC1CCCCC1)C2 ?
NadD inh: inactive

What do the screens show for `O=C1/C(=C/c2ccccc2)SC(=S)N1CC(=O)N1CCCCC1c1cccnc1` (centres undefined)?
PHOSPHO1 block: inactive; p-CIP stab down: inactive; SUMO HTRF inh: inactive; NadD inh: 45

Results for Cn1cccc1C(=O)OCc1csc(-c2ccccc2)n1 ?
PHOSPHO1 block: 100; p-CIP stab down: inactive; SUMO HTRF inh: inactive; NadD inh: inactive

What do the screens show for `CC(C)CNC(=O)C1(C)CCCN1C(=O)Cc1cccc2ccccc12` (centres undefined)?
NadD inh: inactive

Results for Cn1c(COc2ccc(Cl)cc2)nnc1SCc1ncc(-c2ccccc2)o1 ?
PHOSPHO1 block: 80; p-CIP stab down: inactive; SUMO HTRF inh: inactive; NadD inh: inactive

What do the screens show for `CC(C)COc1cccc(-c2cc(C(=O)N/N=C/c3ccncc3)c3ccccc3n2)c1`?
PHOSPHO1 block: inactive; p-CIP stab down: inactive; SUMO HTRF inh: inactive; NadD inh: inactive

Results for CC1(C(=O)NS(=O)(=O)C2CC2)CCN(C(=O)CSc2ccccc2)C1 (centres undefined) ?
NadD inh: inactive

What do the screens show for `CC(OC(=O)c1nc(Cl)ccc1Cl)C(=O)NCc1ccccc1` (centres undefined)?
NadD inh: inactive

How did O=C(NCc1ccco1)C1Cc2c(-c3cccc(F)c3)ccnc2O1 (centres undefined) do in these assays?
NadD inh: inactive

How did CCCS(=O)(=O)NC(=O)C1(C)CCCN(C(=O)C(C)(C)Oc2ccc(Cl)cc2)C1 (centres undefined) do in these assays?
NadD inh: inactive

What do the screens show for `NNC(=O)c1ccc(CSc2nc3ccccc3[nH]2)cc1`?
PHOSPHO1 block: inactive; p-CIP stab down: inactive; SUMO HTRF inh: inactive; NadD inh: inactive

What do the screens show for `Cc1oc2c(c1C(=O)c1ccccc1)C(=O)C(=O)c1ccccc1-2`?
PHOSPHO1 block: inactive; p-CIP stab down: inactive; SUMO HTRF inh: 93.1; NadD inh: inactive

What do the screens show for `Oc1ccc(N=C/C=C/c2cccc(Br)c2)cc1-c1nc2ccccc2s1`?
PHOSPHO1 block: inactive; p-CIP stab down: inactive; SUMO HTRF inh: inactive; NadD inh: 40.7

What do the screens show for `Cc1ccc(S(=O)(=O)/N=C2/NC(=O)/C(=C\c3cc(Br)cc(Br)c3O)S2)cc1`?
PHOSPHO1 block: inactive; p-CIP stab down: inactive; SUMO HTRF inh: 62.1; NadD inh: 40.6

How did COc1ccc(-c2cc(C(F)(F)F)n3ncc(C(=O)NCc4ccco4)c3n2)cc1 do in these assays?
PHOSPHO1 block: inactive; p-CIP stab down: inactive; SUMO HTRF inh: 64; NadD inh: inactive

Results for c1ccc2c(c1)-c1nc3ccccc3cc1C2N1CCOCC1 (centres undefined) ?
NadD inh: inactive

How did COCCCNC(=S)NC1CCCCC1 do in these assays?
PHOSPHO1 block: inactive; p-CIP stab down: inactive; SUMO HTRF inh: inactive; NadD inh: inactive

How did COc1ccc(Br)cc1C1CC(=O)N2CN(Cc3ccccc3)CSC2=C1C#N (centres undefined) do in these assays?
PHOSPHO1 block: inactive; p-CIP stab down: inactive; SUMO HTRF inh: inactive; NadD inh: inactive

Results for Cc1cc(C(F)(F)F)nn1Cc1n[nH]c(=S)n1-c1ccc(Cl)cc1 ?
PHOSPHO1 block: 102; p-CIP stab down: inactive; SUMO HTRF inh: inactive; NadD inh: inactive

Results for CC(C(=O)NCCCc1ccccc1)n1cccc1C(=O)c1ccccc1 (centres undefined) ?
PHOSPHO1 block: 70; p-CIP stab down: inactive; NadD inh: inactive

What do the screens show for `O=[N+]([O-])c1ccc(-c2csc3[n+]2CCS3)cc1`?
PHOSPHO1 block: 80.2; p-CIP stab down: inactive; SUMO HTRF inh: inactive; NadD inh: inactive

What do the screens show for `CCN(CC)C(=O)C1=C(C)N(CCCN2CCCC2=O)C(=O)C(CC(=O)NC2CCCC2)C1` (centres undefined)?
NadD inh: inactive

Results for S=c1[nH]nc(-c2ccccc2)o1 ?
PHOSPHO1 block: 101.4; p-CIP stab down: inactive; SUMO HTRF inh: inactive; NadD inh: inactive
